Consider 40 molecules from PubChem BioAssay (Tox21).

Molecules are shown by their SMILES. Results filed as inconclusive are left out. Where a call stands in place of a potency, no number is given. More than one record can exist for a structure, and the calls need not agree. Active and inactive are the calls of the source. The call rests on the fitted dose curve.
Potency means the concentration at half of the fitted maximal effect.

This test in a line: qHTS assay for small molecule agonists of the antioxidant response element (ARE) signaling pathway - cell viability counter screen (AID 743203). Further: nearly all actives have a fitted effect of over 55% in size. The following applies: ARE-bla HepG2 viability, CellTiter-Glo luminescence, 16 h; series mostly up to 73.3 µM; viability change, negative = cytotoxic: at the top concentration. From the text: National Center for Advancing Translational Sciences [NCATS]
NIH Chemical Genomics Center [NCGC]
U.S. Environmental Protection Agency [EPA]
National Institutes of Environmental Health Sciences [NIEHS]
National Toxicology Program [NTP]
U.S. Food and Drug Administration [FDA]
Oxidative stress has been implicated in the pathogenesis of a variety of diseases ranging from cancer to neurodegeneration. The antioxidant response element (ARE) signaling pathway plays an important role in the amelioration of oxidative stress. The CellSensor ARE-bla HepG2 cell line (Invitrogen) can be used for analyzing the Nrf2/antioxidant response signaling pathway. Nrf2 (NF-E2-related factor 2) and Nrf1 are transcription factors that bind to AREs and activate these genes. The CellSensor ARE-bla Hep G2 cell line contains a beta-lactamase reporter gene under control of the Antioxidant Response Element (ARE) stably integrated into HepG2 cells. The activation of the report gene under culture conditions can be detected by fluorescence intensity. This cell line has been used to screen the Tox21 10K compound library to identify agonists that induce oxidative stress. The cytotoxicity of the Tox21 compound library against the ARE-bla cell line was tested in parallel by measuring the cell viability using CellTiter-Glo assay (Promega, Madison, WI) in the same wells.
Tox21 Assay Protocol Summary:
ARE-bla HepG2 cells were dispensed at 2,000 cells/5 ul/well in 1536-well white wall/solid bottom plates using a Multidrop Combi (ThermoFisher Scientific, Waltham, MA) dispenser. After the assay plates were incubated at 37C/5% CO2 for 5 hrs, 23 nL of compounds dissolved in DMSO, positive controls or DMSO only was transferred to the assay plate by a pintool work station (Kalypsys, San Diego, CA). The plates were incubated at 37C/5% CO2 for 16 hrs, followed by addition of 4 ul/well of CellTiter-Glo reagent into the assay plates using a Flying Reagent Dispenser (Aurora Discovery, San Diego, CA). After 30 min incubation at room temperature, the luminescence intensity in the assay plates was measured using a ViewLux (PerkinElmer, Shelton, CT) plate reader.
For the molecule `Clc1ccc(Sc2cc(Cl)c(Cl)cc2Cl)cc1`, the Potency entry is “inactive”.
Same read-out and setting: with `NCCN` the entry was “inactive”.
On the same count and under the same terms, as for `Cc1cccc(Nc2ccccc2C(=O)O)c1C`, the entry is “inactive”.
For `CCCCCCCC/C=C\CCCCCCCC(=O)O`, the “viability change, negative = cytotoxic” value was 4.38% [at 94.8 µM] (inactive).
`CN1CCOCC1`: the Potency entry is “inactive”.
On the same count and under the same terms, with `COCCOCCOCCO` the entry was “inactive”; with `C=C[C@H]1CN2CC[C@H]1C[C@@H]2[C@@H](O)c1ccnc2ccc(OC)cc12`, “inactive”.
Still for that read-out and setting: as for `OC[C@@H](O)[C@@H](O[C@@H]1O[C@H](CO)[C@H](O)[C@H](O)[C@H]1O)[C@H](O)[C@@H](O)CO`, the entry is “inactive”; as for `CCc1cccc2c3c([nH]c12)C(CC)(CC(=O)O)OCC3` (stereo not given), “inactive”; as for `COc1ccc2nc(N)sc2c1`, “inactive”.
With `Nc1ccc(O)c(N)c1`, the “viability change, negative = cytotoxic” value was -25.2% (inactive).
In the case of `C[C@]12CC[C@@H]3c4ccc(O)cc4CC[C@H]3[C@@H]1CC[C@@H]2O`, the Potency entry was “inactive”.
`Cc1ccc(C(C)(C)C)c(O)c1`: the “viability change, negative = cytotoxic” value was 0.293% (inactive).
As for `O=C1CCc2ccccc2O1`, the Potency entry was “inactive”.
The same measure, in the same setting: as for `CC(=O)[C@@]1(O)CC[C@H]2[C@@H]3C[C@H](C)C4=CC(=O)C=C[C@]4(C)[C@@]3(F)[C@@H](O)C[C@@]21C`, the entry is “inactive”; as for `Oc1c(Cl)ccc(Cl)c1Cl`, “inactive”; as for `COC(=O)CC(=O)OC`, “inactive”.
`CCCCCCC(C)O` (stereo not given): the “viability change, negative = cytotoxic” value was -4.61% [at 94.8 µM] (inactive).
Same read-out and setting: as for `O=[Se](O)O`, the figure is -2.26% [at 34.3 µM] (inactive).
Regarding `NC[C@H](O)c1ccc(O)c(O)c1`, the Potency result is “inactive”.
Regarding `CC(=O)Nc1ccc2c(c1)Cc1cc(NC(C)=O)ccc1-2`, the Potency result was “inactive”.
Still for that read-out and setting: with `C[C@]12C=CC(=O)C=C1CC[C@H]1[C@@H]3C[C@@H](O)[C@](O)(C(=O)CO)[C@@]3(C)C[C@H](O)[C@@]12F` the entry was “inactive”; with `O=C(O)COCCN1CCN(C(c2ccccc2)c2ccc(Cl)cc2)CC1` (stereo not given), “inactive”.
Regarding `C/C=C/C(=O)N(CC)c1ccccc1C`, the Potency entry was “inactive”.
On the same count and under the same terms, with `O=C(O)CCCC(=O)O` the entry was “inactive”; with `NCCS(=O)(=O)O`, “inactive”.
Consider `C=CN1CCCC1=O`, for which the Potency result was “inactive”.
Same read-out and setting: with `C[N+](C)(C)CCO` the entry was “inactive”; with `FC(F)(F)C(Cl)Br` (stereo not given), “inactive”.
Same read-out and setting: with `c1ccc2c(c1)ccc1cc3c(ccc4ccccc43)cc12` the entry was “inactive”.
Still for that read-out and setting: as for `Cc1ccc([N+](=O)[O-])c(C)c1`, the entry is “inactive”; as for `CC[C@]12CCCN3CCc4c(n(c5ccccc45)[C@@](O)(C(=O)OC)C1)[C@@H]32`, “inactive”; as for `Brc1nc2ccccc2s1`, “inactive”.
Turning to `NCCOCCO`, the Potency result was “inactive”.
Regarding `CCCCCCOCCOCCO`, the Potency result is “inactive”.
Same read-out and setting: with `Nc1ccc(N)c(Cl)c1` the figure was 68.5 µM (active) and inactive; with `c1ccc2c(c1)[nH]c1ccccc12`, “inactive”; with `O=C(O)c1cc(=O)[nH]c(=O)[nH]1`, “inactive”.
Regarding `CCCCCC=O`, the Potency entry is “inactive”.
Still for that read-out and setting: with `ClC/C=C/CCl` the entry was “inactive”.
